Reference: PubChem BioAssay (NCI)
The panel holds about 79,000 compounds, 15% with a hit somewhere; the sample as a whole holds those more often. No stated cut-off is given here; in the data, active means growth inhibition above about 70%; inactive means the rest.

Legend:
[1] = NCI Yeast Anticancer Drug Screen. Data for the rad50 strain (AID 155);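 further: 0% = growth of vehicle-only cultures of the same strain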; details: S. cerevisiae rad50 strain growth inhibition; at 50.0 µM; hits give high values
Method in brief: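 Relative growth inhibition (compound vs vehicle) was measured in yeast with a defined repair-gene alteration.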

[2] = NCI Yeast Anticancer Drug Screen. Data for the mec2-1 strain (AID 157); details: S. cerevisiae mec2-1 strain, at 50.0 µM, hits give high values
Method in brief: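 Mutant yeast (mec2-1) grown with compound; growth inhibition relative to vehicle control reported.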

[3] = NCI Yeast Anticancer Drug Screen. Data for the sgs1 mgt1 strain (AID 161);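 further: 0% = growth of cultures given vehicle only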; details: S. cerevisiae sgs1 mgt1 strain, at 50.0 µM, hits give high values
Method in brief: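 Growth of a repair-deficient yeast mutant was monitored after compound treatment and expressed as inhibition relative to vehicle-treated cultures.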

[4] = NCI Yeast Anticancer Drug Screen. Data for the cln2 rad14 strain (AID 165);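 further: 0% = growth equal to vehicle treated cultures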; details: S. cerevisiae cln2 rad14 strain, at 50.0 µM, hits give high values
Method in brief: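 Readout is yeast growth inhibition versus vehicle-treated controls, using a strain with cln2 and rad14 alterations exposed to compound.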

[5] = NCI Yeast Anticancer Drug Screen. Data for the bub3 strain (AID 167); details: S. cerevisiae bub3 mutant strain, at 50.0 µM, hits give high values
Method in brief: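 Screening used yeast with an engineered genetic alteration affecting cell cycle control. Compound-exposed cultures were compared with vehicle cultures, and reduced growth was taken as inhibition.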

[6] = NCI Yeast Anticancer Drug Screen. Data for the mlh1 rad18 strain (AID 175); details: S. cerevisiae mlh1 rad18 strain growth inhibition; at 50.0 µM; hits give high values
Method in brief: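 Genetically defined yeast (DNA repair-deficient) exposed to compounds; growth inhibition determined relative to vehicle.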

Measured: growth inhibition

CSc1nc2c(c(O)c(C)c(=O)n2C2OC(COC(C)=O)C(OC(C)=O)C(OC(C)=O)C2OC(C)=O)c(=O)n1C (stereo not given)
inactive: [1] 10.1% | [2] -4.3% | [3] 62.8% | [4] 32.9% | [5] 34.7% | [6] 7.25%

O=C1c2cccc3cccc(c23)C(=O)N1CCO
inactive: [1] 50.6% | [2] 22.2% | [3] 39.9% | [4] 17.9% | [5] 16.2% | [6] 33.2%

CC1OC(OC2CCc3c(O)c4c(c(O)c3C2)C(=O)c2ccccc2C4=O)CC(N)C1O (stereo not given)
inactive: [1] 5.25% | [2] 8.9% | [3] 5.85% | [4] 14.8% | [5] -1.85% | [6] -2.15%

O=C(N/N=C/c1ccccc1[O-])c1ccccc1O.O=C(N/N=C/c1ccccc1[O-])c1ccccc1O.[Fe+2]
inactive: [1] 6.45% | [2] -10.1% | [3] -1.5% | [4] 19.3% | [5] -19.6% | [6] 9.5%

C=CC(=O)OCCOCCOC
inactive: [1] -21.1% | [2] -15.9% | [3] -2.35% | [4] -5% | [5] -18.6% | [6] -14.4%

Cn1c(=O)ccc2c1nc1ccccc1[n+]2[O-]
inactive: [1] -6.25% | [2] 4.65% | [3] -6.7% | [4] -30.8% | [5] 4.75% | [6] -11.8%

CCOC(=O)NC(=O)c1cn(CC(=O)NCC(=O)NCC(=O)NCCCN2CCN(CCCNC(=O)CNC(=O)CNC(=O)Cn3cc(C(=O)NC(=O)OCC)c(=O)[nH]c3=O)CC2)c(=O)[nH]c1=O
inactive: [1] -5% | [2] 2.4% | [3] -6.85% | [4] -23.2% | [5] -1.05% | [6] -15.8%

CCOC(=O)CC(O)(c1ccccc1)c1ccccc1
inactive: [1] -30.9% | [2] -47.4% | [3] 7.35% | [4] 5.1% | [5] -25.2% | [6] -31.5%

C[Si](C)(C)c1ccc(CC2(Cc3ccc([Si](C)(C)C)cc3)CCNC2)cc1
inactive: [1] -32.9% | [2] -39% | [3] -19.9% | [4] 3.75% | [5] -10.2% | [6] -25.9%

CNC(=O)OCc1nc(SC(C)C)n(C)c1COC(=O)NC
inactive: [1] -16% | [2] -10.3% | [3] -27.9% | [4] 4.3% | [5] -18.7% | [6] -28.1%

CC1(O)C(=O)N(Cc2ccccc2)c2ccccc21 (stereo not given)
inactive: [1] 25.6% | [2] -5% | [3] -5.2% | [4] -8.5% | [5] -10.4% | [6] 4.05%

CC(C)c1ccc([N+](=O)[O-])cc1
inactive: [1] 31.5% | [2] 11.1% | [3] 11.2% | [4] 26.6% | [5] 5.95% | [6] 16.9%

O=C(O)c1ccc(-c2c3ccc(=O)cc-3oc3cc(O)ccc23)cc1
inactive: [1] 18% | [2] -30.1% | [3] 6.05% | [4] 22.1% | [5] 23.9% | [6] 20.4%

O=C(O)C(S)c1ccc2ccccc2c1 (stereo not given)
inactive: [1] 28.6% | [2] 19.9% | [3] 20.2% | [4] 18.6% | [5] 12.3% | [6] 13.2%

CCOC(=O)C(NC(=O)CC(C)C)(NC(C)C)C(F)(F)F (stereo not given)
inactive: [1] -8.45% | [2] -2.25% | [3] -9.4% | [4] -8.1% | [5] -3.45% | [6] -12.9%

CCCCNc1ccc(S(=O)(=O)c2ccc(NCCCC)c([N+](=O)[O-])c2)cc1[N+](=O)[O-]
inactive: [1] 19.6% | [2] 6.6% | [3] 15.2% | [4] -1.4% | [5] 2.35% | [6] -9.8%

CCCCC(C(=O)OCC)[N+](=O)[O-] (stereo not given)
inactive: [1] -24.2% | [2] -25.2% | [3] 2.5% | [4] 5.5% | [5] 2.35% | [6] 16.4%

CCOC(=O)C1CCCCN1C(=O)OCc1ccccc1 (stereo not given)
inactive: [1] -6.95% | [2] -1.75% | [3] 0.75% | [4] -8.05% | [5] 20.9% | [6] -42.3%

CN(c1cn(C2CC[C@@H](CO)O2)c(=O)[nH]c1=O)C1CCCCC1 (stereo not given in full)
inactive: [1] -35.8% | [2] -13.4% | [3] -58.4% | [4] -6% | [5] 5.35% | [6] -41.5%

CC1=C(C)CC2C(=O)C=CC(=O)C2C1 (stereo not given)
inactive: [1] 8.9% | [2] 1.4% | [3] -10.7% | [4] 4.65% | [5] 2.25% | [6] -6.9%
